Inconclusive results are not listed. The source made the active and inactive calls.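 Rule for the calls, unless noted: active = inhibition above the screen-wide mean plus 3 SD, about 51%; inactive = the rest.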
Columns and labels:
[1] = rapamycin-like changes in RPL19A-GFP expression – cell-based, S. cerevisiae, multiplex flow cytometry, primary screen (AID 1862; in the data active = percent of DMSO control GFP below about 86%;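 note: lower values mimic rapamycin by blocking the RPL19A rise seen in DMSO cells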); settings: S. cerevisiae RPL19A-GFP strain, flow cytometry fluorescence, 3 h; at 10 µM; stronger effect = lower value
[2] = TOR pathway GLN3 branch reporter MEP2-GFP changes – S. cerevisiae, multiplex flow cytometry, primary screen (AID 1867;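 active = GFP response, as percent of the DMSO control, above the screen-wide mean plus 3 SD, about 139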;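 note: median GFP channel fluorescence of barcode-gated MEP2-GFP cells measured by flow cytometry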); settings: S. cerevisiae MEP2-GFP strain, 3 h, at 10 µM, stronger effect = higher value, 100% means same as DMSO wells
[3] = TOR pathway RTG branch CIT2 reporter changes – S. cerevisiae, GFP fusion, multiplex flow cytometry, primary screen (AID 1870;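 active = percent response above a set limit, the screen-wide mean plus 3 SD, cut at about 130% in these data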;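 note: barcoded CIT2-GFP strain pooled with four other GFP strains with rapamycin as positive control; median GFP fluorescence per well over plate mean of DMSO wells so 100% = DMSO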); settings: S. cerevisiae CIT2-GFP expression, 3 h, at 10 µM, stronger effect = higher value
[4] = TOR pathway LAP4-GFP level changes – S. cerevisiae, multiplex flow cytometry, primary screen (AID 1873;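 active = GFP signal, as percent of the solvent control, above the screen mean plus 3 SD, about 149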); settings: S. cerevisiae LAP4-GFP expression, 3 h, at 10 µM, stronger effect = higher value
[5] = yeast AGP1-GFP level changes, GLN3 branch – cell-based, multiplex flow cytometry, S. cerevisiae, primary screen (AID 1887;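 active = GFP signal above the screen-wide mean plus 3 SD, that is over about 124.5% of the solvent control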;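 note: AGP1-GFP fusion strain of S. cerevisiae within a five-strain barcoded multiplex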); settings: 3 h, at 10 µM, stronger effect = higher value
[6] = reduced mouse 2C T cell binding to pMHC/ICAM-1 vesicles – MLPCN validation set, flow cytometry, LFA-1/ICAM-1 modulator project, pilot screen (AID 2523;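 active = response below a set limit, under 55% cells CD8-positive and vesicle-bound, and CD8 cells' 90th-percentile brightness under 279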;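 for vesicle binding response: mean PE anti-B7-1 fluorescence of CD8+ cells relative to row control; 100% = QL9-loaded vesicles with DMSO vehicle in the same plate row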); settings: 2C mouse CD8+ T cells, at 7 µM, stronger effect = lower value; double positive events: measured here: CD8+/vesicle+ event percentage
[7] = molecular target: Integrin beta-1 (Homo sapiens) + Integrin alpha-4 (Homo sapiens) (UniProt P13612+P05556); assay: alpha4beta1 integrin LIBS antibody binding reduction – U937 cells, HUTS-21 mAb, flow cytometry, validation set, VLA-4 allosteric modulator project, pilot screen (AID 2674;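 active = inhibition above 50%, about 3 SD of the validation set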;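 note: antibody binding induced by the VLA-4 ligand LDV present at three times its Kd; 0% = LDV ligand with antibody and no compound and 100% = antibody without LDV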); settings: HUTS-21 LIBS mAb binding, at 6.7 µM, stronger effect = higher value, binding induced by LDV ligand
[8] = calorie-restriction mimetic ROS inhibitors, yeast – validation compound set, pilot screen (AID 2706;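 active = superoxide response below 65% of plate, a cut near 3 SD across the whole screen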;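 note: yeast exposed to compound for one week at 30 degrees C before staining; 100% = mean of all compound wells on the same plate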); settings: S. cerevisiae aging, superoxide DHE fluorescence; at 10 µM; stronger effect = lower value
[9] = molecular target: Beta-adrenergic receptor kinase 1 (Homo sapiens) (UniProt P25098); assay: GRK2 binders displacing RNA aptamer, biochemical, validation, human GRK2, bead flow cytometry (AID 488806;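 active = aptamer binding inhibition above 30%, about 3 SD of noise from non-fluorescent compounds; inactive = inhibition at or below 30%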); settings: bead-bound GRK2, FAM-aptamer displacement, at 10 µM, stronger effect = higher value
[10] = molecular target: Beta-2 adrenergic receptor (Homo sapiens) (UniProt P07550); assay: agonist-induced loss of surface beta2AR – cell-based, FAP fluorogen, flow cytometry, validation set, pilot screen (AID 504459;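 active = percent response above 42, roughly 3 SD of non-fluorescent test compounds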;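 note: agonist-driven loss of surface beta2AR via internalization measured by FAP dye flow cytometry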); settings: Am2.2-beta2AR cells, at 10 µM, stronger effect = higher value
[11] = molecular target: AP-2 complex subunit beta (Homo sapiens) (UniProt P63010); assay: beta-arrestin/AP2 interaction blockers – biochemical, validation set, GST-AP2 beads, flow cytometry, pilot screen (AID 504541;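 active = inhibition above 54%, about 3 SD of non-fluorescent compounds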;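 note: AP2 carries R879A mutation and is captured from E. coli lysate; bead-bound FITC arrestin peptide fluorescence measuring arrestin peptide binding to AP2; 0% = DMSO wells and 100% = excess unlabeled arrestin peptide control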); settings: FITC arrestin peptide, at 10 µM, stronger effect = higher value, AP2 beta2 appendage fragment, R879A mutant
[12] = cytosolic pH regulators acting via V-ATPase – S. cerevisiae, pHLuorin, HTS validation (AID 504600; in the data active = response above about 15%;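 note: plate controls were DMSO for no effect and reference compound for full effect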); settings: V-ATPase proton transport, at 10 µM, stronger effect = higher value
[13] = system: anti-desmoglein-3 scFv antibody binding to human DSG3; assay: blockers of pathogenic pemphigus antibody–desmoglein-3 binding – biochemical, validation compound set, bead-based, flow cytometry, pilot screen (AID 588368;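 active = binding below the plate cutoff, the plate median minus 3 SD, with a reading above zero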;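 note: signal is the median channel fluorescence of bead-bound GFP antibody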); settings: Protein G beads, DSG3-Fc, scFv-GFP binding, at 10 µM, stronger effect = lower value
[14] = Nile Red efflux blockade in pump-expressing yeast – validation compound set, multiplex, phenotypic, pilot screen (AID 588506;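 active = efflux inhibition above 0.42, the validation set average plus 4 SD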;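 note: Nile Red retained in cells so higher fluorescence means more efflux inhibition; 0 = negative control wells and 1 = enniatin B 25 µM full block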); settings: S. cerevisiae pump-expressing triplex, Nile Red efflux flow cytometry; at 10 µM; stronger effect = higher value; the pumps come from Candida albicans
[15] = molecular target: ATP-binding cassette sub-family B member 6 (Homo sapiens) (UniProt Q9NP58); assay: blockers of ABCB6-driven porphyrin uptake – K562-ABCB6 cells, flow cytometry, validation set, pilot screen (AID 588550); settings: K562-ABCB6 porphyrin accumulation, 1 h, at 10 µM, stronger effect = higher value;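 note: 0% = DMSO wells and 100% = benzethonium chloride 70 µM positive control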
[16] = AML differentiation inducers, ER-HoxA9 marrow cells – cell-based, GFP/MAC1 double positive, flow cytometry, validation set, primary screen (AID 588685;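 active = differentiation response of at least 50%, scaled between solvent and reference control, from cells with both markers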;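 note: compound exposure lasts four days before antibody staining and flow analysis; 0% = DMSO wells and 100% = 5 µM fulvestrant positive control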); settings: stronger effect = higher value, normalized: vehicle 0, fulvestrant 100

Chain of Beta-adrenergic receptor kinase 1 (Homo sapiens) (P25098 whole entry, looked up): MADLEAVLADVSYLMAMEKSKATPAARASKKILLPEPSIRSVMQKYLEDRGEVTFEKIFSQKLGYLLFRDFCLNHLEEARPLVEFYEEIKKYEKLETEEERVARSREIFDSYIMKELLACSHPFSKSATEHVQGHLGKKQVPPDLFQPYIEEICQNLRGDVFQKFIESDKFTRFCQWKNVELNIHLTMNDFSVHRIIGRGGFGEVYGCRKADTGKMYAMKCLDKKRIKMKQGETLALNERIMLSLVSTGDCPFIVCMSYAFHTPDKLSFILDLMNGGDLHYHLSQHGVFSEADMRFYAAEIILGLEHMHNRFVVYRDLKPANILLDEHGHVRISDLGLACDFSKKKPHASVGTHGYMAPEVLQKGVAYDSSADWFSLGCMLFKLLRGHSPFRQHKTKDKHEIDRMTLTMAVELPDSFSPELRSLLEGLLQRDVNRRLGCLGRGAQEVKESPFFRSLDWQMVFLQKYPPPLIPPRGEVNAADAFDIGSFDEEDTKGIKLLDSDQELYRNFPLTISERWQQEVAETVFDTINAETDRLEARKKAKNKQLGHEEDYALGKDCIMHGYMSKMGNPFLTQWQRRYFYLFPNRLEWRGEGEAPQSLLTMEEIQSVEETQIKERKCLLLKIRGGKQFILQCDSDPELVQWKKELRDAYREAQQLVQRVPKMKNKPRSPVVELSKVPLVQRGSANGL
Chain of AP-2 complex subunit beta (Homo sapiens) (P63010 whole entry, looked up, the tested form may be a part, one chain of several): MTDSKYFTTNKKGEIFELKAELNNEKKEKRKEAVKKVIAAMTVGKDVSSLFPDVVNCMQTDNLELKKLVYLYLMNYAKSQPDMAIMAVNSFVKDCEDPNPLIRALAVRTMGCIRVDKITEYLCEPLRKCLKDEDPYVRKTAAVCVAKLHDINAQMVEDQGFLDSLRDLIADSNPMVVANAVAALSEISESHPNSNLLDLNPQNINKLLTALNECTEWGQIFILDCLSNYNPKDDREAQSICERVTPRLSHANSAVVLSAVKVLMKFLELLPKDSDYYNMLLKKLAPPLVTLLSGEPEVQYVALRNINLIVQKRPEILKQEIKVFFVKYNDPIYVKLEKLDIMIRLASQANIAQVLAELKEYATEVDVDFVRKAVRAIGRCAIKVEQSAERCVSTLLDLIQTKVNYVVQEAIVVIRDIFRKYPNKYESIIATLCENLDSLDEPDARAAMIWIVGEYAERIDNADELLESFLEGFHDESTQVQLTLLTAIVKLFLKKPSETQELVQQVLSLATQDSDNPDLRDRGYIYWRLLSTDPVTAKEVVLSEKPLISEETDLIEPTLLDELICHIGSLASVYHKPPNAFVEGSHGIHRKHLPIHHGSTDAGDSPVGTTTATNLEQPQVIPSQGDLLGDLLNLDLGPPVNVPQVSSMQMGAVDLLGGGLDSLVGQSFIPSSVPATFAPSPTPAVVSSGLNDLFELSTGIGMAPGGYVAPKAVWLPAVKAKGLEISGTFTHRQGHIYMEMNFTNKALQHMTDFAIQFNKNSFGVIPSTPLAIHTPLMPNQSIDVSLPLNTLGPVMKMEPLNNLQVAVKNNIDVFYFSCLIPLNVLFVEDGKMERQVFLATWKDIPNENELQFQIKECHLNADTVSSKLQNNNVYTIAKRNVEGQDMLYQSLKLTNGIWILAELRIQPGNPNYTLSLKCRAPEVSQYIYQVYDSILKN
Chain of Integrin beta-1 (Homo sapiens) + Integrin alpha-4 (Homo sapiens) (P05556 whole entry, looked up): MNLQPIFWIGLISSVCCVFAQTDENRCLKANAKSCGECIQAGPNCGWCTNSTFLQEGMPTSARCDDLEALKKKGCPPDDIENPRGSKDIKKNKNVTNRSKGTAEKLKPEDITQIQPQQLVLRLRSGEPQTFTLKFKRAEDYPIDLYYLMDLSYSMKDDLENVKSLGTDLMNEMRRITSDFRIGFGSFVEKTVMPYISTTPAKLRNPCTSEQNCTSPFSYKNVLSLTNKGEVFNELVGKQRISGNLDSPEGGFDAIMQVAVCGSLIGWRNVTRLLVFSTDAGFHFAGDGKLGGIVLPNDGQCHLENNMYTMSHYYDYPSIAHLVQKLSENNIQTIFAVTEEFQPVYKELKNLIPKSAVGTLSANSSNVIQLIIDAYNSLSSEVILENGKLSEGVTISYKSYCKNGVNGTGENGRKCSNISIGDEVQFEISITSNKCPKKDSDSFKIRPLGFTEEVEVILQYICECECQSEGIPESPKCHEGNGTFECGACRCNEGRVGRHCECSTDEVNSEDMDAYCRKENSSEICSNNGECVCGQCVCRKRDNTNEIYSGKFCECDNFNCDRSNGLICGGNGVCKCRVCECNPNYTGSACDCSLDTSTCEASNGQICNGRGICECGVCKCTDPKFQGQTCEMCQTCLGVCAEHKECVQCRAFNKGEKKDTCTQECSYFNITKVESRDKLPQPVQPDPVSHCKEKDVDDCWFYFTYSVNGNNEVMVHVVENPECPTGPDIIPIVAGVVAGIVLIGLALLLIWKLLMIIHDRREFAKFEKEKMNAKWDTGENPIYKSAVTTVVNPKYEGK
Chain of Integrin beta-1 (Homo sapiens) + Integrin alpha-4 (Homo sapiens) (P13612 whole entry, looked up): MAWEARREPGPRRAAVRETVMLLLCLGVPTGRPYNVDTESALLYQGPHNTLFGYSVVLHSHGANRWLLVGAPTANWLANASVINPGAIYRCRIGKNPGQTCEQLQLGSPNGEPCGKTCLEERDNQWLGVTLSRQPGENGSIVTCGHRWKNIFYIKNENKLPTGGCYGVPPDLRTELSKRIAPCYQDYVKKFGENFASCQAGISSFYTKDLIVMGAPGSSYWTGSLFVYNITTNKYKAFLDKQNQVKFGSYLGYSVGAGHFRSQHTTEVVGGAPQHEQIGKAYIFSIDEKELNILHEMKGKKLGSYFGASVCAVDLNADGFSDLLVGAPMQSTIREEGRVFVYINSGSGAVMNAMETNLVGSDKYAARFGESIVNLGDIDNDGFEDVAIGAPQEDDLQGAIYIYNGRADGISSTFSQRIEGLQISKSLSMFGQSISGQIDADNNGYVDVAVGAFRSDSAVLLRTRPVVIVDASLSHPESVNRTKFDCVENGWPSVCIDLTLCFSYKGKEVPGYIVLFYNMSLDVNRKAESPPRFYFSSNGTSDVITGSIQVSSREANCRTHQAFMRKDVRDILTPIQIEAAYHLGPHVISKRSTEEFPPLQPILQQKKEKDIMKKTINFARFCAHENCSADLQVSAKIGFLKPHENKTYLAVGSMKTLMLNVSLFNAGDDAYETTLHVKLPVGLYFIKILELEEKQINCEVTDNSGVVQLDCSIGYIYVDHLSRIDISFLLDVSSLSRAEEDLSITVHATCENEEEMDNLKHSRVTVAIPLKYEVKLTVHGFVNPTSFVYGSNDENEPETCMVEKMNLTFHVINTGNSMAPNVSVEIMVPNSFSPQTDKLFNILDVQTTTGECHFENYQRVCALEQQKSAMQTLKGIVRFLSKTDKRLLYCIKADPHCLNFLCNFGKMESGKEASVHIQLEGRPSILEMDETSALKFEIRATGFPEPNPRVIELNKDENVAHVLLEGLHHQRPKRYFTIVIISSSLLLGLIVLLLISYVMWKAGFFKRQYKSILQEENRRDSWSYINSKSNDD
Chain of ATP-binding cassette sub-family B member 6 (Homo sapiens) (Q9NP58 whole entry, looked up): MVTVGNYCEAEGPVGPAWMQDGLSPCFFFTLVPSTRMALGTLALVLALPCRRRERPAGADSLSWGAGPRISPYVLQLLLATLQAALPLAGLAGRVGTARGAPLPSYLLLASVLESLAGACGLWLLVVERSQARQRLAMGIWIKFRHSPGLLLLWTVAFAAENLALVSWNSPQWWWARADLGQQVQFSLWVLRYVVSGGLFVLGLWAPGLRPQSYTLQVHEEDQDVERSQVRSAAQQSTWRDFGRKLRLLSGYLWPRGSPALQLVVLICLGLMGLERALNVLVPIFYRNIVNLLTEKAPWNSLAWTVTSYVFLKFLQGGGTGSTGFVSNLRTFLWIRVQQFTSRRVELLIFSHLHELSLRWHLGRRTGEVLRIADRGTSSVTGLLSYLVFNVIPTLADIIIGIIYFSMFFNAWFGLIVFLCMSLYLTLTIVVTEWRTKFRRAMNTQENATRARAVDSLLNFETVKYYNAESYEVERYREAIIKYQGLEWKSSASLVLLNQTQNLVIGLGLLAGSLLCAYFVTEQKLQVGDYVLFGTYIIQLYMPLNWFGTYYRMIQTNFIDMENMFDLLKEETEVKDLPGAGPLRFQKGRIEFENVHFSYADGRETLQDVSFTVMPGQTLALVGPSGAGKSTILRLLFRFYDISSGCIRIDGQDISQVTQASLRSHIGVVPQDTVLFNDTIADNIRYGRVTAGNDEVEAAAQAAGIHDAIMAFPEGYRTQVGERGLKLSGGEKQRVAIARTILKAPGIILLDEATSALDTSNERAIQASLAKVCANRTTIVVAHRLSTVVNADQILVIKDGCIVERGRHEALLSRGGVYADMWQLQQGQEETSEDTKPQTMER
Chain of Beta-2 adrenergic receptor (Homo sapiens) (P07550 whole entry, looked up): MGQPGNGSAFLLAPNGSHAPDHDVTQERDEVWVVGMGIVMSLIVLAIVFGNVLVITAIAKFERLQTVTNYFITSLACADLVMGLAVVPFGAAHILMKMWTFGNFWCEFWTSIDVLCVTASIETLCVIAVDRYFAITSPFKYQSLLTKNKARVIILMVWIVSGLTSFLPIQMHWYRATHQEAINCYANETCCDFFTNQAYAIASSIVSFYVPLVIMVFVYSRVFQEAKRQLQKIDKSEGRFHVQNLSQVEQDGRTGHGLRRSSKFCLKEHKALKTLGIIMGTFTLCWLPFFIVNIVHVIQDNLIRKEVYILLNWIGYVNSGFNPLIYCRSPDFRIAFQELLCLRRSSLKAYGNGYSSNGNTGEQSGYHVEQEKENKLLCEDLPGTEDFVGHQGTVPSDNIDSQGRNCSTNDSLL

## CCOC(=O)c1oc2cc(O)cc(C)c2c(=O)c1-c1cscn1
[1]
  percent of DMSO control GFP: 100% (inactive)
[2]
  GFP response vs DMSO: 105% (inactive)
[3]
  percent response of DMSO control: 91% (inactive)
[4]
  GFP response vs DMSO: 119% (inactive)
[5]
  GFP response, % of DMSO: 102% (inactive)
[6]
  double positive events: 58.7%
  vesicle binding response: 182% (inactive)
[7]
  inhibition: 3.67% (inactive)
[8]
  superoxide response (% of plate): 101% (inactive)
[9]
  aptamer binding inhibition: 4% (inactive)
[10]
  response: -3.97% (inactive)
[11]
  inhibition: 24.6% (inactive)
[12]
  response: -5.59% (inactive)
[13]
  binding (% of control): 101% (inactive)
[14]
  efflux inhibition (fraction of control): -0.06 (inactive)
[15]
  inhibition: 3% (inactive)
[16]
  differentiation response: 5.6% (inactive)

## CCOc1ccc(NC2OC(C)C(O)C(O)C2O)c([N+](=O)[O-])c1 (stereo not drawn)
[1]
  percent of DMSO control GFP: 101% (inactive)
[2]
  GFP response vs DMSO: 104% (inactive)
[3]
  percent response of DMSO control: 97.8% (inactive)
[4]
  GFP response vs DMSO: 95.3% (inactive)
[5]
  GFP response, % of DMSO: 102% (inactive)
[6]
  double positive events: 62.7%
  vesicle binding response: 4580% (inactive)
[7]
  inhibition: -4.6% (inactive)
[8]
  superoxide response (% of plate): 102% (inactive)
[9]
  aptamer binding inhibition: 2% (inactive)
[10]
  response: 5.64% (inactive)
[11]
  inhibition: -9.73% (inactive)
[12]
  response: 2.76% (inactive)
[13]
  binding (% of control): 94.8% (inactive)
[14]
  efflux inhibition (fraction of control): -0.01 (inactive)
[15]
  inhibition: -10% (inactive)
[16]
  differentiation response: -2.69% (inactive)

## O=C(O)c1ccc(OCCn2ccnc2)cc1
[1]
  percent of DMSO control GFP: 103% (inactive)
[2]
  GFP response vs DMSO: 95.6% (inactive)
[3]
  percent response of DMSO control: 106% (inactive)
[4]
  GFP response vs DMSO: 93.7% (inactive)
[5]
  GFP response, % of DMSO: 112% (inactive)
[6]
  double positive events: 66.1%
  vesicle binding response: 173% (inactive)
[7]
  inhibition: 9.63% (inactive)
[8]
  superoxide response (% of plate): 91.6% (inactive)
[9]
  aptamer binding inhibition: -2% (inactive)
[10]
  response: -0.04% (inactive)
[11]
  inhibition: -0.39% (inactive)
[12]
  response: 2.25% (inactive)
[13]
  binding (% of control): 101% (inactive)
[14]
  efflux inhibition (fraction of control): 0.36 (inactive)
[15]
  inhibition: 16% (inactive)
[16]
  differentiation response: 2.74% (inactive)

## CC(=O)OC(C)C[N+](C)(C)C (stereo not drawn)
[1]
  percent of DMSO control GFP: 103% (inactive)
[2]
  GFP response vs DMSO: 102% (inactive)
[3]
  percent response of DMSO control: 96.4% (inactive)
[4]
  GFP response vs DMSO: 115% (inactive)
[5]
  GFP response, % of DMSO: 124% (inactive)
[6]
  double positive events: 65.5%
  vesicle binding response: 191% (inactive)
[7]
  inhibition: -7.08% (inactive)
[8]
  superoxide response (% of plate): 86.6% (inactive)
[9]
  aptamer binding inhibition: 5% (inactive)
[10]
  response: -16.2% (inactive)
[11]
  inhibition: -17.2% (inactive)
[12]
  response: 0.37% (inactive)
[13]
  binding (% of control): 107% (inactive)
[14]
  efflux inhibition (fraction of control): 0 (inactive)
[15]
  inhibition: 6% (inactive)
[16]
  differentiation response: 6.83% (inactive)

## COc1cc(COc2ccc3c(C)c(Cc4ccccc4)c(=O)oc3c2)cc(OC)c1OC
[1]
  percent of DMSO control GFP: 102% (inactive)
[2]
  GFP response vs DMSO: 103% (inactive)
[3]
  percent response of DMSO control: 122% (inactive)
[4]
  GFP response vs DMSO: 94% (inactive)
[5]
  GFP response, % of DMSO: 98.9% (inactive)
[6]
  double positive events: 55%
  vesicle binding response: 38.9% (inactive)
[7]
  inhibition: 5.77% (inactive)
[8]
  superoxide response (% of plate): 117% (inactive)
[9]
  aptamer binding inhibition: 3% (inactive)
[10]
  response: 5.22% (inactive)
[11]
  inhibition: 3.79% (inactive)
[12]
  response: -1.95% (inactive)
[13]
  binding (% of control): 97.2% (inactive)
[14]
  efflux inhibition (fraction of control): 0.08 (inactive)
[15]
  inhibition: -5% (inactive)
[16]
  differentiation response: 3.18% (inactive)

## COc1ccccc1Oc1c(C)oc2c(CN3CCN(CCO)CC3)c(O)ccc2c1=O
[1]
  percent of DMSO control GFP: 104% (inactive)
[2]
  GFP response vs DMSO: 101% (inactive)
[3]
  percent response of DMSO control: 109% (inactive)
[4]
  GFP response vs DMSO: 98% (inactive)
[5]
  GFP response, % of DMSO: 104% (inactive)
[6]
  double positive events: 58.7%
  vesicle binding response: 111% (inactive)
[7]
  inhibition: -11.8% (inactive)
[8]
  superoxide response (% of plate): 96.1% (inactive)
[9]
  aptamer binding inhibition: -1% (inactive)
[10]
  response: 6.51% (inactive)
[11]
  inhibition: -2.65% (inactive)
[12]
  response: 0.24% (inactive)
[13]
  binding (% of control): 103% (inactive)
[14]
  efflux inhibition (fraction of control): -0.14 (inactive)
[15]
  inhibition: -1% (inactive)
[16]
  differentiation response: 11.5% (inactive)

## CC(C)(C)N(Cc1ccccc1)C(=O)c1ccc(Br)o1
[1]
  percent of DMSO control GFP: 103% (inactive)
[2]
  GFP response vs DMSO: 102% (inactive)
[3]
  percent response of DMSO control: 95.7% (inactive)
[4]
  GFP response vs DMSO: 107% (inactive)
[5]
  GFP response, % of DMSO: 101% (inactive)
[6]
  double positive events: 63.4%
  vesicle binding response: 147% (inactive)
[7]
  inhibition: -7.08% (inactive)
[8]
  superoxide response (% of plate): 101% (inactive)
[9]
  aptamer binding inhibition: 6% (inactive)
[10]
  response: -22.8% (inactive)
[11]
  inhibition: 4.28% (inactive)
[12]
  response: -8.19% (inactive)
[13]
  binding (% of control): 97.1% (inactive)
[14]
  efflux inhibition (fraction of control): 0.04 (inactive)
[15]
  inhibition: 6% (inactive)
[16]
  differentiation response: -11.9% (inactive)

## COc1ccc2cc(C(=O)OC(C)C)sc(=O)c2c1OC
[1]
  percent of DMSO control GFP: 106% (inactive)
[2]
  GFP response vs DMSO: 98.6% (inactive)
[3]
  percent response of DMSO control: 95.1% (inactive)
[4]
  GFP response vs DMSO: 121% (inactive)
[5]
  GFP response, % of DMSO: 106% (inactive)
[6]
  double positive events: 61.9%
  vesicle binding response: 220% (inactive)
[7]
  inhibition: 3.99% (inactive)
[8]
  superoxide response (% of plate): 112% (inactive)
[9]
  aptamer binding inhibition: 0% (inactive)
[10]
  response: -12.6% (inactive)
[11]
  inhibition: -1.55% (inactive)
[12]
  response: -19.1% (inactive)
[13]
  binding (% of control): 85.1% (inactive)
[14]
  efflux inhibition (fraction of control): 0 (inactive)
[15]
  inhibition: 4% (inactive)
[16]
  differentiation response: 11.8% (inactive)

## Clc1ccc2c(c1)CCc1cccnc1C2=C1CCNCC1
[1]
  percent of DMSO control GFP: 101% (inactive)
[2]
  GFP response vs DMSO: 109% (inactive)
[3]
  percent response of DMSO control: 104% (inactive)
[4]
  GFP response vs DMSO: 93.3% (inactive)
[5]
  GFP response, % of DMSO: 97% (inactive)
[6]
  double positive events: 63.9%
  vesicle binding response: 1240% (inactive)
[7]
  inhibition: 3.7% (inactive)
[8]
  superoxide response (% of plate): 98.7% (inactive)
[9]
  aptamer binding inhibition: 3% (inactive)
[10]
  response: 16.1% (inactive)
[11]
  inhibition: 13.9% (inactive)
[12]
  response: 1.57% (inactive)
[13]
  binding (% of control): 103% (inactive)
[14]
  efflux inhibition (fraction of control): -0.17 (inactive)
[15]
  inhibition: -15% (inactive)
[16]
  differentiation response: -4.64% (inactive)

From PubChem BioAssay
